Source: the supplement of paper PMC10849652
Targets with a hit are over-represented here; the source holds about 7,900 in all. About 0.6% of all pairs of compound and target were hits.

What was measured:
Experiment in all cases: log2 fold change, soluble protein after heating vs DMSO (PISA); higher = thermal stabilisation; K562 cells, 10 uM, 30 min; active = over 0.2 and 3.5 SD of the protein, either way, in both replicates (recomputed)
[1] = compound: NC(=O)Nc1cc(-c2cccc(F)c2)sc1C(=O)N[C@H]1CCCNC1
How it was run: (§1)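 K562 cells at 2×10^6 cells/mL were treated for 30 min with 10 μM compound, and aliquots were heated for 3 min over 48°C-58°C before pooling. Extraction used PBS with 0.5% NP-40 at 4°C, and soluble protein was the supernatant after 21,000xg for 90 min, measured by TMTpro 16plex LC-MS/MS with channel sums equalised. Thermal stability values, relative to control samples and from duplicates, are log2 fold changes.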

[2] = compound: NC(=O)c1cnc(N[C@@H]2CCCC[C@@H]2N)nc1Nc1cccc(-n2nccn2)c1
How it was run: as §1

[3] = compound: NC1(c2ccc(-c3nc4ccn5c(=O)[nH]nc5c4cc3-c3ccccc3)cc2)CCC1
How it was run: as §1

[4] = compound: NCC(=O)Nc1ccc(-n2nc(C(F)(F)F)cc2-c2ccc3c(ccc4ccccc43)c2)cc1
How it was run: as §1

entinostat = compound: Nc1ccccc1NC(=O)c1ccc(CNC(=O)OCc2cccnc2)cc1 [entinostat]
How it was run: as §1

vorinostat = compound: O=C(CCCCCCC(=O)Nc1ccccc1)NO [vorinostat]
How it was run: as §1

citarinostat = compound: O=C(CCCCCCNC(=O)c1cnc(N(c2ccccc2)c2ccccc2Cl)nc1)NO [citarinostat]
How it was run: as §1

silmitasertib = compound: O=C(O)c1ccc2c(c1)nc(Nc1cccc(Cl)c1)c1ccncc12 [silmitasertib]
How it was run: as §1

[5] = compound: O=C1NC(=O)C(c2cnc3ccccn23)=C1c1cn2c3c(cc(F)cc13)CN(C(=O)N1CCCCC1)CC2
How it was run: as §1

[6] = compound: c1cc(OCCN2CCCCC2)cc(-c2n[nH]c3ccc(-c4nnc[nH]4)cc23)c1
How it was run: as §1

Sequence of UniProt Q5VTL8 (Q5VTL8 whole entry, looked up): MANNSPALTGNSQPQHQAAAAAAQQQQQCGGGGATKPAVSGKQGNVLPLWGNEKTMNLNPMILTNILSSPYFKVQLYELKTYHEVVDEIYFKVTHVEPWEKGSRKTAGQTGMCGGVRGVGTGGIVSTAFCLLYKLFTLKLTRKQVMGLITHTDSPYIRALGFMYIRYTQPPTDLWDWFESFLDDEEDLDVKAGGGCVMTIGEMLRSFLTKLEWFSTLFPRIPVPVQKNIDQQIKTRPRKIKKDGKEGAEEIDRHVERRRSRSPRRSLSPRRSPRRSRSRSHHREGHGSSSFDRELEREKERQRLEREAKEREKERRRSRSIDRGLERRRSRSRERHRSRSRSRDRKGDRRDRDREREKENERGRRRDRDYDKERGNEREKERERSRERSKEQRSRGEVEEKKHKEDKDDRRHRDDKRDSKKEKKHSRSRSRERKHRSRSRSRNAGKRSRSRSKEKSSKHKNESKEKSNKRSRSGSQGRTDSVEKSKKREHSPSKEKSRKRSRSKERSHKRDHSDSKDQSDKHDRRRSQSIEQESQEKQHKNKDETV
Sequence of UniProt O60256 (O60256 whole entry, looked up): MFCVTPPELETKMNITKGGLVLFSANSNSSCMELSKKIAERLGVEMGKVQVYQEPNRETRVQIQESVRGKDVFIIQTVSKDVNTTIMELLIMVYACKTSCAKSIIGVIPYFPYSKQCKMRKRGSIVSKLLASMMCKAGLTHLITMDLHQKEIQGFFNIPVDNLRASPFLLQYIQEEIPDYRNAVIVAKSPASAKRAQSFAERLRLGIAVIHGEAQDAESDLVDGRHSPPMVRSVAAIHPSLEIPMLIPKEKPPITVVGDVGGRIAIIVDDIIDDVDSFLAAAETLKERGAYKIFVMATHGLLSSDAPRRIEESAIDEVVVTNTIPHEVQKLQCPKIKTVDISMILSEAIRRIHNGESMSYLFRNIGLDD
Sequence of UniProt Q9UHX1 (Q9UHX1 whole entry, looked up): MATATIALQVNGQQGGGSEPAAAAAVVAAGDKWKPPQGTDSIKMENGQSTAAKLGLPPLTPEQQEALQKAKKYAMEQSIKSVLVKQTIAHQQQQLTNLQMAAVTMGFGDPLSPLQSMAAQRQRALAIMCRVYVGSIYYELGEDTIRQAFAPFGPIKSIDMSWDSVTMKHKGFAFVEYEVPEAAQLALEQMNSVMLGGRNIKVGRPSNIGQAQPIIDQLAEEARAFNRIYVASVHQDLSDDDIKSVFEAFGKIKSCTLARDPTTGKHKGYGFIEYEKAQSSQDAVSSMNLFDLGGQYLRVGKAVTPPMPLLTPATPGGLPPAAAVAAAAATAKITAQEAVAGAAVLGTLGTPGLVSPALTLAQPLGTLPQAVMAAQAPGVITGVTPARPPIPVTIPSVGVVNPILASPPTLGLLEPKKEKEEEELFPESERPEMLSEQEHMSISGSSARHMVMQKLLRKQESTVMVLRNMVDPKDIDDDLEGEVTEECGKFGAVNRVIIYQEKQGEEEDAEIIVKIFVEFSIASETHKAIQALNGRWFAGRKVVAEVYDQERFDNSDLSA
Sequence of UniProt O00628 (O00628 whole entry, looked up): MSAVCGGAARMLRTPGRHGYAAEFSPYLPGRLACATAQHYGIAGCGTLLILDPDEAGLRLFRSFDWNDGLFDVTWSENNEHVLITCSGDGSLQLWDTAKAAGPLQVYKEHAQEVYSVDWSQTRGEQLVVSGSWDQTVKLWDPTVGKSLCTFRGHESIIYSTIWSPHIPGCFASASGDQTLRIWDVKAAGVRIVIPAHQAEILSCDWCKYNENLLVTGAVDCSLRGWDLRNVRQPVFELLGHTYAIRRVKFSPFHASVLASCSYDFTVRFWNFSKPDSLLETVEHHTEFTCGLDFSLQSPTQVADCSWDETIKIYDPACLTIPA
Sequence of UniProt Q14181 (Q14181 whole entry, looked up): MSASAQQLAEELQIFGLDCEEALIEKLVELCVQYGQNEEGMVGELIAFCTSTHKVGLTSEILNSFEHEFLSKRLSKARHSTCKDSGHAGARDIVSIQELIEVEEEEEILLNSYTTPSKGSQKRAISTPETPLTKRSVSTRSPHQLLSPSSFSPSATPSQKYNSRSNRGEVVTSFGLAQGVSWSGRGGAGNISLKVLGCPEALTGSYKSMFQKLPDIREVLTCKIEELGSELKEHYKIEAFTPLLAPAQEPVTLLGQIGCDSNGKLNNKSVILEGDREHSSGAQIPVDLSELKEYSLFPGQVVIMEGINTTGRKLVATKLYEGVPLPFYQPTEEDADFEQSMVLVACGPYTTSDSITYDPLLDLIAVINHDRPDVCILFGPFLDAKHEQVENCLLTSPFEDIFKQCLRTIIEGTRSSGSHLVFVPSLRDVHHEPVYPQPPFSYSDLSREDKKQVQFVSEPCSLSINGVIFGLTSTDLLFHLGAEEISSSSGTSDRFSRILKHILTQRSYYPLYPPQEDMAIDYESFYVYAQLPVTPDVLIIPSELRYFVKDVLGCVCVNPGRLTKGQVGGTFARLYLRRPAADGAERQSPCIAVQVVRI
Sequence of UniProt Q16537 (Q16537 whole entry, looked up): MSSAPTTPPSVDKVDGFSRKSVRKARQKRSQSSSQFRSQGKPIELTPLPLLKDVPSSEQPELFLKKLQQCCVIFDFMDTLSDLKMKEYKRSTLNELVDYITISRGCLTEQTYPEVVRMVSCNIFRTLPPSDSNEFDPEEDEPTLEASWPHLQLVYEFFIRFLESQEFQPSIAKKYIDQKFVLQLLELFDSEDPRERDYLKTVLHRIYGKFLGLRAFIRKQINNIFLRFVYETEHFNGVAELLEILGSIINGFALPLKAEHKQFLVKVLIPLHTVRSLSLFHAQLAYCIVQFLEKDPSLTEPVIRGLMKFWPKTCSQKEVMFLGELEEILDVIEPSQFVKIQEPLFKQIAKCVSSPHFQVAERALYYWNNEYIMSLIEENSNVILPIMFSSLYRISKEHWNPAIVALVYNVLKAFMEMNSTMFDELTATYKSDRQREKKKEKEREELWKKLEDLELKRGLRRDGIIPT
Sequence of UniProt P78356 (P78356 whole entry, looked up): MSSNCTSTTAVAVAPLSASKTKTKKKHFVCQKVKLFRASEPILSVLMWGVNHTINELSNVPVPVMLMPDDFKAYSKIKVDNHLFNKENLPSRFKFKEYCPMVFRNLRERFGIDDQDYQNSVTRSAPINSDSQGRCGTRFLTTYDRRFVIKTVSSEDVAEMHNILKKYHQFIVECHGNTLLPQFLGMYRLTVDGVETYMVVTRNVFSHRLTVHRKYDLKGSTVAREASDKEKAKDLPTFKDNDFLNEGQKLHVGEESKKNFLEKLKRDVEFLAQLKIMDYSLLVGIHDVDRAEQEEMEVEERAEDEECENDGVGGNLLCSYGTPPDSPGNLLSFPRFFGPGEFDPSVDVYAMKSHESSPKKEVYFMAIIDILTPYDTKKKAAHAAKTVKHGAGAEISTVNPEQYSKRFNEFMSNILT
Sequence of UniProt P29590 (P29590 whole entry, looked up): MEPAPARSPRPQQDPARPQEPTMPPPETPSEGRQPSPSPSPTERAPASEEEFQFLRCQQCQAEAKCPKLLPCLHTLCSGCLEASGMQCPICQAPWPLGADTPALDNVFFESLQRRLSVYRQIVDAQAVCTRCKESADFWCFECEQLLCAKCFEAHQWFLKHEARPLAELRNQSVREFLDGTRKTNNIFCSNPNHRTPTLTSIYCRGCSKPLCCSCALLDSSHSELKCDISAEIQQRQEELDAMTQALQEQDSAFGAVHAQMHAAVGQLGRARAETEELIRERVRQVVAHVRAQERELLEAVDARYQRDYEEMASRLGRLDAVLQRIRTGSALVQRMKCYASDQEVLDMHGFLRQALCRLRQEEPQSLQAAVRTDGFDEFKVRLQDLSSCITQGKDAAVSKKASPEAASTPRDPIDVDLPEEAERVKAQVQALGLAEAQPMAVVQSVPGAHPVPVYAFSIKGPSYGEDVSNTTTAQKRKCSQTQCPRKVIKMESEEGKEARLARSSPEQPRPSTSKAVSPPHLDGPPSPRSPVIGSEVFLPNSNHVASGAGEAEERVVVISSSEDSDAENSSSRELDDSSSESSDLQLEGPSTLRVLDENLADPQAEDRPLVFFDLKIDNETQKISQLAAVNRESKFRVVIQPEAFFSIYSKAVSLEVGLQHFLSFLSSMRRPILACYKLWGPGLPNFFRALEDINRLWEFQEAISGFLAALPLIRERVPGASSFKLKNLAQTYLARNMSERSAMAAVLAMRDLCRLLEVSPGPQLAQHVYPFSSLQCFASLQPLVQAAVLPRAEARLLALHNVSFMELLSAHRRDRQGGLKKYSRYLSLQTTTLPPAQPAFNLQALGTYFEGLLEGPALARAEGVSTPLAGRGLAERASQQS
Sequence of UniProt P48426 (P48426 whole entry, looked up): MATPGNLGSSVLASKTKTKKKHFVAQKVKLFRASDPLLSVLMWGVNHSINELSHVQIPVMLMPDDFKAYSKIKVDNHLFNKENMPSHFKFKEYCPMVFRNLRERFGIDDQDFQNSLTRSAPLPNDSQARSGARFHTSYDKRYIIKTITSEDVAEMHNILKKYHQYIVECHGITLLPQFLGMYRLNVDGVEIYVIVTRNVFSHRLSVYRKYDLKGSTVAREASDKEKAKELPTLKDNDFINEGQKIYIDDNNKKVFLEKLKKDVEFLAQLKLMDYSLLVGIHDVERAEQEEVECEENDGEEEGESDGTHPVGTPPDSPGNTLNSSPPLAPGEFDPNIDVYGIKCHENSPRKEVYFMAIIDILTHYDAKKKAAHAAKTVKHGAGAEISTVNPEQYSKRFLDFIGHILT
Sequence of UniProt Q15366 (Q15366 whole entry, looked up): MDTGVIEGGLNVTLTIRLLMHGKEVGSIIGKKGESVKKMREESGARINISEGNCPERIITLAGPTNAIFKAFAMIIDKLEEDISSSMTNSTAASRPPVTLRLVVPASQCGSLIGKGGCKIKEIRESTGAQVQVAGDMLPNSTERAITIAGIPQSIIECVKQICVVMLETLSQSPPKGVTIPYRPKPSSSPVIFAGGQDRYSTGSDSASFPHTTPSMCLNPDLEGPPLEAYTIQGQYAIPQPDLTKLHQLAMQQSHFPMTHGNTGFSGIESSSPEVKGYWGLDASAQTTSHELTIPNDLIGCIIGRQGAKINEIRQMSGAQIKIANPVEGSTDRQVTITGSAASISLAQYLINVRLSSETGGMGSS

Target | log2 fold change [1] | log2 fold change [2] | log2 fold change [3] | log2 fold change [4] | log2 fold change (entinostat) | log2 fold change (vorinostat) | log2 fold change (citarinostat) | log2 fold change (silmitasertib) | log2 fold change [5] | log2 fold change [6]
PRKAR1B (UniProt P31321) | 0.001 (inactive) | 0.085 (inactive) | 0.129 (inactive) | 0.045 (inactive) | -0.015 (inactive) | -0.031 (inactive) | 0 (inactive) | 0.07 (inactive) | 0.024 (inactive) | -0.142 (inactive)
PIP4K2B (UniProt P78356) | 0.06 (inactive) | 0.083 (inactive) | -0.053 (inactive) | 0.118 (inactive) | 0.096 (inactive) | 0.053 (inactive) | -0.009 (inactive) | 0.202 (inactive) | 0.044 (inactive) | 0.069 (inactive)
PIK3R1 (UniProt P27986) | -0.08 (inactive) | -0.056 (inactive) | -0.016 (inactive) | -0.021 (inactive) | -0.026 (inactive) | 0.029 (inactive) | 0.007 (inactive) | -0.013 (inactive) | 0.028 (inactive) | 0.126 (inactive)
PPP2R5E (UniProt Q16537) | 0.015 (inactive) | -0.039 (inactive) | -0.078 (inactive) | -0.09 (inactive) | -0.021 (inactive) | 0.118 (inactive) | 0.058 (inactive) | -0.014 (inactive) | -0.016 (inactive) | 0.163 (inactive)
PHKG2 (UniProt P15735) | 0.417 (active) | 0.088 (inactive) | -0.064 (inactive) | -0.035 (inactive) | -0.007 (inactive) | 0 (inactive) | 0.122 (inactive) | 0.052 (inactive) | 0.023 (inactive) | -0.045 (inactive)
PRPSAP2 (UniProt O60256) | -0.146 (inactive) | 0.1 (inactive) | 0.019 (inactive) | 0.034 (inactive) | -0.109 (inactive) | 0.003 (inactive) | -0.02 (inactive) | 0.011 (inactive) | -0.052 (inactive) | -0.03 (inactive)
POLA2 (UniProt Q14181) | -0.102 (inactive) | -0.115 (inactive) | -0.129 (inactive) | -0.133 (inactive) | -0.014 (inactive) | 0.072 (inactive) | 0.054 (inactive) | 0.058 (inactive) | -0.054 (inactive) | -0.026 (inactive)
PGK2 (UniProt P07205) | -0.056 (inactive) | -0.032 (inactive) | -0.038 (inactive) | -0.134 (inactive) | 0.021 (inactive) | -0.056 (inactive) | -0.121 (inactive) | 0.172 (inactive) | -0.532 (active) | -0.012 (inactive)
PIP4K2A (UniProt P48426) | -0.026 (inactive) | 0.013 (inactive) | -0.086 (inactive) | 0.113 (inactive) | 0.026 (inactive) | -0.037 (inactive) | 0.004 (inactive) | 0.259 (inactive) | 0.057 (inactive) | -0.057 (inactive)
PRUNE1 (UniProt Q86TP1) | -0.004 (inactive) | -0.012 (inactive) | -0.179 (inactive) | 0.052 (inactive) | 0.041 (inactive) | 0.04 (inactive) | 0.006 (inactive) | 0.138 (inactive) | -0.107 (inactive) | 0.018 (inactive)
PIP4P2 (UniProt Q8N4L2) | 0.02 (inactive) | -0.152 (inactive) | -0.373 (active) | -0.024 (inactive) | 0.007 (inactive) | 0.042 (inactive) | -0.02 (inactive) | 0.074 (inactive) | 0.082 (inactive) | 0.051 (inactive)
PLCL1 (UniProt Q15111) | 0.05 (inactive) | -0.035 (inactive) | -0.069 (inactive) | -0.01 (inactive) | 0.043 (inactive) | -0.012 (inactive) | 0.02 (inactive) | -0.475 (inactive) | -0.854 (active) | 0.05 (inactive)
PEX7 (UniProt O00628) | -0.017 (inactive) | -0.031 (inactive) | -0.022 (inactive) | -0.03 (inactive) | -0.077 (inactive) | 0.013 (inactive) | 0.074 (inactive) | -0.017 (inactive) | -0.051 (inactive) | 0.042 (inactive)
PMM2 (UniProt O15305) | 0.022 (inactive) | 0.01 (inactive) | 0.016 (inactive) | -0.024 (inactive) | -0.004 (inactive) | 0.007 (inactive) | 0.024 (inactive) | -0.001 (inactive) | -0.05 (inactive) | -0.02 (inactive)
PRPF38A (UniProt Q8NAV1) | -0.039 (inactive) | -0.015 (inactive) | -0.105 (inactive) | -0.006 (inactive) | 0.004 (inactive) | 0.002 (inactive) | 0.152 (inactive) | -0.212 (inactive) | 0.095 (inactive) | -0.122 (inactive)
PSMD6 (UniProt Q15008) | -0.028 (inactive) | 0.037 (inactive) | -0.024 (inactive) | 0.082 (inactive) | -0.045 (inactive) | -0.001 (inactive) | -0.017 (inactive) | 0.011 (inactive) | 0.039 (inactive) | -0.063 (inactive)
PDE4DIP isoform 4 (UniProt Q5VU43) | 0.113 (inactive) | -0.006 (inactive) | 0.009 (inactive) | 0.011 (inactive) | 0.015 (inactive) | -0.025 (inactive) | 0.018 (inactive) | -0.041 (inactive) | -0.03 (inactive) | -0.039 (inactive)
PUF60 (UniProt Q9UHX1) | -0.112 (inactive) | -0.029 (inactive) | -0.035 (inactive) | -0.132 (inactive) | 0.049 (inactive) | 0.028 (inactive) | 0.079 (inactive) | -0.098 (inactive) | -0.025 (inactive) | -0.092 (inactive)
PCTP (UniProt Q9UKL6) | -0.078 (inactive) | -0.07 (inactive) | -0.023 (inactive) | -0.092 (inactive) | 0.065 (inactive) | -0.051 (inactive) | 0.003 (inactive) | 0.043 (inactive) | -0.061 (inactive) | 0.363 (inactive)
PKM (UniProt P14618) | 0.01 (inactive) | -0.029 (inactive) | 0.011 (inactive) | -0.025 (inactive) | -0.013 (inactive) | -0.009 (inactive) | 0.016 (inactive) | -0.016 (inactive) | -0.032 (inactive) | -0.02 (inactive)
PCBP2 isoform 3 (UniProt Q15366) | 0.001 (inactive) | -0.074 (inactive) | -0.102 (inactive) | -0.088 (inactive) | 0.062 (inactive) | 0.099 (inactive) | 0.104 (inactive) | 0.019 (inactive) | -0.015 (inactive) | -0.023 (inactive)
PTRH2 (UniProt Q9Y3E5) | -0.061 (inactive) | 0.018 (inactive) | -0.001 (inactive) | 0.004 (inactive) | -0.016 (inactive) | -0.002 (inactive) | 0.047 (inactive) | 0.007 (inactive) | -0.089 (inactive) | 0.005 (inactive)
PDLIM7 (UniProt Q9NR12) | 0.003 (inactive) | 0.009 (inactive) | 0.043 (inactive) | -0.042 (inactive) | 0.011 (inactive) | 0.082 (inactive) | 0.037 (inactive) | -0.017 (inactive) | 0.021 (inactive) | -0.026 (inactive)
PRPF3 (UniProt O43395) | 0.026 (inactive) | -0.029 (inactive) | -0.099 (inactive) | -0.077 (inactive) | 0.064 (inactive) | 0.128 (inactive) | 0.194 (inactive) | -0.014 (inactive) | -0.063 (inactive) | 0 (inactive)
PML (UniProt P29590) | 0.021 (inactive) | -0.027 (inactive) | -0.029 (inactive) | 0.015 (inactive) | -0.002 (inactive) | -0.059 (inactive) | 0.019 (inactive) | 0.088 (inactive) | 0.002 (inactive) | -0.042 (inactive)
PRKCE (UniProt Q02156) | -0.068 (inactive) | -0.084 (inactive) | -0.177 (inactive) | -0.078 (inactive) | 0.01 (inactive) | 0.107 (inactive) | -0.019 (inactive) | -0.016 (inactive) | -0.018 (inactive) | -0.055 (inactive)
PPT1 (UniProt P50897) | -0.049 (inactive) | -0.095 (inactive) | -0.338 (active) | -0.096 (inactive) | -0.03 (inactive) | -0.036 (inactive) | 0.053 (inactive) | 0.019 (inactive) | -0.041 (inactive) | -0.041 (inactive)
PPP1R12A (UniProt O14974) | -0.428 (active) | -0.358 (inactive) | -0.137 (inactive) | -0.012 (inactive) | 0.041 (inactive) | 0.017 (inactive) | 0.078 (inactive) | 0.051 (inactive) | -0.01 (inactive) | -0.369 (inactive)
POLR2B (UniProt P30876) | -0.054 (inactive) | 0.059 (inactive) | -0.043 (inactive) | -0.106 (inactive) | 0.061 (inactive) | -0.089 (inactive) | 0 (inactive) | 0.1 (inactive) | 0.09 (inactive) | -0.065 (inactive)
PRPF38B (UniProt Q5VTL8) | -0.199 (inactive) | -0.019 (inactive) | 0.017 (inactive) | -0.203 (inactive) | 0.006 (inactive) | 0.033 (inactive) | 0.028 (inactive) | -0.246 (inactive) | -0.006 (inactive) | -0.19 (inactive)
